Out of some 290,000 compounds screened, about 3,000 (1%) were called active. Rule as the data show it: active = inhibition mostly above about 36% (no sharp cut-off); inactive = mostly below about 34%. The entries come from a sample that favours actives as a whole.
Test: NOD1 signaling inhibitors, primary screen, cell-based, luminescence, uHTS (AID 1578);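 also: HEK-293T reporter cells stimulated with the NOD1 agonist gamma-tri-DAP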
Settings: NOD1-driven NF-kB luciferase reporter cells, at 4 µM, hits give high values

inhibition, active:
COC(=O)c1nn(-c2ccc3c(c2)CCN3C(C)=O)cc1O 78.5%, Cn1ncc2c(O/N=C(\N)c3ccc(C(C)(C)C)cc3)ncnc21 98.4%, O=C(/C=C/c1ccc(OCCCF)cc1)Nc1ccnc(-c2ccncc2)n1 89.5%, O=c1ccc(Cl)n[nH]1 61.4%

inhibition, inactive:
N#Cc1sc(NCc2ccccc2)nc1Cl -19.1%, CC(C)[C@H](NC(=O)[C@@H]1CSC2c3ccccc3C(=O)N21)C(=O)NCc1ccncc1 (stereo partly specified) -23.2%, Cc1ccc(S(=O)(=O)N2CCOC23CCN(C(=O)c2ccc(Cl)cc2Cl)CC3)cc1 -26.1%, Cc1cccn2cc(-c3cc4ccccc4oc3=O)nc12 -21.9%, Cc1nn(C(C)(C)C)c(OC(=O)c2ccc(Br)o2)c1Sc1ccccc1 19.3%, Cc1sc2ncn(CC(=O)NCC(=O)N(C)Cc3ccccc3)c(=O)c2c1C -12.2%, O=C(CNS(=O)(=O)c1cccc2nsnc12)NC1CCCCC1 -5.2%, COc1ccc(OC)c(S(=O)(=O)N2CCN3CCCC3C2)c1 (stereo unspecified) -16.6%, COc1cc(/C=C2\C(=O)ON=C2c2ccccc2)cc(Br)c1O 13.8%, COC(=O)[C@H](Cc1ccccc1)NC(=O)NCCc1ccc(OC)cc1 -0.3%, C=CCNC(=O)/C(C#N)=C/c1ccc2c(c1)OCCO2 -33.6%, Cc1cc(N/N=C/c2cccc(Cl)c2)nc(-n2nc(C)cc2C)n1 -0.3%, Cc1ccccc1C(=O)Nc1c(C)[nH]c(=O)[nH]c1=O -1.1%, Cc1ccc(NC(=O)CCN2CCN(C)CC2)cc1 24.4%, CN(C)c1ccc(/C=C2/SC(=O)N(CCN=C3NS(=O)(=O)c4ccccc43)C2=O)cc1 -8.3%, CNC(=O)CCc1[nH]c2ccccc2c1Sc1ccccc1 2.6%, O=C(CSc1nccn1Cc1ccc(F)cc1)NC1CCCC1 -2.9%, CC(C)c1nc2ccccc2n1CC(O)COC1CCCCC1 (stereo unspecified) -23.2%, COc1ccc(-c2csc(-c3[nH]cnc3N)n2)cc1 -36.1%, CC(C)(C)C(=O)COC(=O)CCc1nc2ccccc2[nH]c1=O 2.2%, COc1cc(NC(=S)NCCCN2CCOCC2)c(OC)cc1NC(=O)c1ccco1 -24.2%, Cc1c(C)c2ccc(O[C@@H]3O[C@H](CO)[C@H](O)[C@H](O)[C@H]3O)cc2oc1=O -1%

From PubChem BioAssay AID1578 (Sanford-Burnham Center for Chemical Genomics, 2009)
